According to PubChem BioAssay AID1159580 (chemical genetic matrix, 2015):
Several values for one entry are separate records, joined by “and”; a condition that tells them apart may be missing. Identical values can stand only once. In all, about 5,500 compounds went through this assay and about 2,000 (36%) were called active. Roughly 18% stayed inconclusive and do not appear here. Cut-off read from the data, not from the text of the source: active = normalized growth mostly below about 0.91 (no sharp cut-off); inconclusive = no clear call, values can overlap the other calls; inactive = mostly above about 0.92. This is one part of the list.

Experiment: chemical genetic growth profiling, strain panel (AID 1159580);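 note: tested at 20 µM; growth read once vehicle control cultures reached saturation at 30 °C; 1 = growth at the plate median or of vehicle wells; lower values mean less growth of the strain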
Conditions: S. cerevisiae deletion strains, growth OD

Measured: normalized growth

CCN(CC)CCNC(=O)c1cc(S(C)(=O)=O)ccc1OC
inactive: locus YAL013W, strain DEP1, active compounds read low 1 | locus YAL021C, strain ccr4, active compounds read low 0.979 | locus YAL026C, strain drs2, active compounds read low 0.976 | locus YAL030W, strain snc1, active compounds read low 0.955 | locus YAL040C, strain CLN3, active compounds read low 1.05 | locus YBL061C, strain skt5, active compounds read low 0.967 | locus YBR009C, strain hhf1, active compounds read low 0.989 | locus YBR021W, strain FUR4, active compounds read low 1.02 | locus YBR023C, strain chs3, active compounds read low 0.968 | locus YBR171W, strain sec66, active compounds read low 0.955 | locus YBR229C, strain ROT2, active compounds read low 1.01 | locus YBR231C, strain swc5, active compounds read low 0.974 | locus YBR279W, strain paf1, active compounds read low 0.969 | locus YCL011C, strain gbp2, active compounds read low 0.945 | locus YCL016C, strain dcc1, active compounds read low 0.971 | locus YCL029C, strain bik1, active compounds read low 1.01 | locus YCL061C, strain MRC1 (second series), active compounds read low 0.991 | locus YCL061C, strain MRC1, active compounds read low 0.982 | locus YCL069W, strain vba3, active compounds read low 0.984 | locus YCR088W, strain abp1, active compounds read low 0.967 | locus YDL005C, strain med2, active compounds read low 0.972 | locus YDL035C, strain GPR1, active compounds read low 1.02 | locus YDL040C, strain nat1, active compounds read low 0.976 | locus YDL074C, strain BRE1, active compounds read low 1 | locus YDL101C, strain DUN1, active compounds read low 1.01 | locus YDL134C, strain PPH21, active compounds read low 1.02 | locus YDL185W, strain tfp1, active compounds read low 1.01 | locus YDL192W, strain arf1, active compounds read low 1.01 | locus YDR001C, strain nth1, active compounds read low 0.953 | locus YDR069C, strain doa4, active compounds read low 0.974 | locus YDR101C, strain arx1, active compounds read low 0.991 | locus YDR137W, strain rgp1, active compounds read low 0.959 | locus YDR150W, strain NUM1, active compounds read low 1.01 and 0.998 | locus YDR159W, strain sac3, active compounds read low 0.978 | locus YDR162C, strain NBP2, active compounds read low 1.02 | locus YDR195W, strain ref2 0.965 | locus YDR297W, strain sur2, active compounds read low 0.967 | locus YDR318W, strain mcm21, active compounds read low 1.02 | locus YDR334W, strain swr1, active compounds read low 0.937 | locus YDR335W, strain msn5, active compounds read low 0.966 | locus YDR363W, strain ESC2, active compounds read low 0.973 | locus YDR388W, active compounds read low 1.02 | locus YDR392W, strain spt3, active compounds read low 0.902 | locus YDR502C, strain sam2, active compounds read low 1.01 | locus YEL003W, strain gim4, active compounds read low 0.979 | locus YEL037C, strain rad23, active compounds read low 0.971 | locus YEL061C, strain CIN8 (second series), active compounds read low 0.964 | locus YEL061C, strain CIN8, active compounds read low 1.01 | locus YER002W, strain NOP16, active compounds read low 1.01 | locus YER015W, strain faa2, active compounds read low 0.976 | locus YER016W, strain bim1, active compounds read low 0.988 | locus YER110C, active compounds read low 1.01 | locus YER111C, strain swi4, active compounds read low 0.966 | locus YER155C, strain BEM2 (second series), active compounds read low 0.978 | locus YER155C, strain BEM2, active compounds read low 1.01 | locus YER167W, strain BCK2, active compounds read low 1.02 | locus YFR010W, strain ubp6, active compounds read low 0.953 | locus YGL078C, strain dbp3, active compounds read low 1.01 | locus YGL086W, strain mad1, active compounds read low 1 | locus YGL167C, strain pmr1, active compounds read low 0.97 | locus YGL173C, strain kem1, active compounds read low 0.965 | locus YGL227W, strain vid30, active compounds read low 0.97 | locus YGL240W, strain doc1, active compounds read low 0.972 | locus YGL248W, strain PDE1, active compounds read low 1 | locus YGL253W, strain hxk2, active compounds read low 0.987 | locus YGR078C, strain PAC10, active compounds read low 0.998 | locus YGR135W, strain pre9, active compounds read low 1.03 | locus YGR229C, strain SMI1, active compounds read low 0.96 | locus YGR252W, strain gcn5, active compounds read low 0.996 | locus YHR013C, strain ard1, active compounds read low 0.95 | locus YHR027C, strain rpn1, active compounds read low 0.952 | locus YHR030C, strain SLT2, active compounds read low 1.01 and 0.98 | locus YHR079C, strain IRE1 (second series), active compounds read low 1.01 | locus YHR079C, strain IRE1, active compounds read low 0.998 | locus YHR094C, strain hxt1, active compounds read low 1.01 | locus YHR129C, strain ARP1, active compounds read low 1.01 | locus YHR142W, strain chs7, active compounds read low 0.928 | locus YHR200W, strain rpn10, active compounds read low 1.01 | locus YIL066C, strain RNR3, active compounds read low 1.02 | locus YIL073C, strain SPO22, active compounds read low 1.1 | locus YIL125W, strain kgd1, active compounds read low 1.02 | locus YIR030C, strain dcg1, active compounds read low 1.01 | locus YJL092W, strain hpr5, active compounds read low 0.979 | locus YJL095W, strain BCK1 (second series), active compounds read low 0.972 | locus YJL095W, strain BCK1, active compounds read low 0.997 and 0.978 | locus YJL115W, strain asf1, active compounds read low 0.954 | locus YJL129C, strain trk1, active compounds read low 0.986 | locus YJL134W, strain LCB3, active compounds read low 1.01 | locus YJL154C, strain vps35, active compounds read low 0.95 | locus YJL164C, strain tpk1, active compounds read low 0.981 | locus YJL166W, strain qcr8, active compounds read low 0.931 | locus YJL168C, strain set2, active compounds read low 1.01 | locus YJL187C, strain SWE1 (second series), active compounds read low 0.999 | locus YJL187C, strain SWE1, active compounds read low 0.974 | locus YJR043C, strain POL32, active compounds read low 1.01
